Compound activity from PubChem BioAssay.
Only some compounds are listed: those with a hit (about 4.7% of all), similar ones and a draw of the others.
eIF4H inh: inhibitors of RNA binding by human eIF4H; inhibition, % at 35 µM; Q15056; AID 2012; eIF4H fluorescence polarization binding assay; actives 0.94% (n = 290,000);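 note: calls also rest on retests at 20 µM and on dose response follow-up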
PABP polyA inh: blocks human PABP binding to poly(A) RNA; actives 1% (n = 290,000); AID 2014; inhibition, % at 35 µM; fluorescence polarization;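 note: calls also rest on retests at 20 µM and on dose response follow-up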
ALR inh: inhibitors of human sulfhydryl oxidase ALR; P55789; purified ALR, DTT oxidation, H2O2 HRP-luminol luminescence; inhibition, % (no concentration beside the values); actives 3.8% (n = 290,000);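 active = mean replicate inhibition above about 79%, with every replicate also reaching it, limit read from the data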
Efflux pump inh: inhibitors of Candida antifungal efflux pumps expressed in yeast | S. cerevisiae Candida pump triplex, Nile Red efflux | inhibition, % at 10 µM | actives 0.44% (n = 330,000) | AID 485275;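 active = plate passing quality check with inhibition over a set limit, or well fluorescence over plate mean plus 4 SD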;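 note: Nile Red retained in pooled yeast measured as flow cytometry median fluorescence; 0% = buffer negative control and 100% = Enniatin B positive control; higher means more Nile Red kept so more efflux inhibition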
UBC9 SUMO inh: blocks human SUMOylation mediated by UBC9. P63279. HTRF SUMOylation assay, SAE1/SAE2 + UBC9, in vitro. inhibition, % at 35 µM. actives 0.36% (n = 290,000); in the data active = inhibition above about 50%, passing the limit was not always enough
Target sequence (P63279 whole entry, looked up): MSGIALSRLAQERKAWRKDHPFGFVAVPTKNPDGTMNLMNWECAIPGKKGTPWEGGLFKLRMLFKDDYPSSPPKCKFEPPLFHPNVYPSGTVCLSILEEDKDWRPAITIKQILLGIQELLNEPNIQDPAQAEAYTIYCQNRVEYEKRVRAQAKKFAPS
PABP1 MLLE inh: blocks PAM2 peptide binding to the PABP1 MLLE domain; actives 0.36% (n = 360,000); GST-MLLE / FITC-PAM2 fluorescence polarization; inhibition, % at 20 µM; P11940; in the data active = inhibition above about 35%, passing the limit was not always enough;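 note: plate controls were DMSO wells with GST-MLLE for no effect and wells lacking GST-MLLE protein for full effect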
The depositor's hits bear a star; ? = inconclusive; · = no result given. Unless noted, the rule behind the calls is not given here.

SMILES	eIF4H inh	PABP polyA inh	ALR inh	Efflux pump inh	UBC9 SUMO inh	PABP1 MLLE inh
CC(C)NC(=S)NN(c1ccccc1)c1ccccc1	-13	-2	99*	0	10	24
CCn1c2ccccc2c2cc(NC(=O)CSc3nnc(-c4cccc(OC)c4)n3N)ccc21	6	-16	3	0	-7	-29
C=CCn1c(SCC(=O)Nc2ccccc2F)nnc1C(C)NC(=O)c1ccccc1F (stereo unspecified)	5	0	1	0	-2	6
Cc1c(NS(=O)(=O)c2ccc3nc(COc4ccccc4Cl)[nH]c3c2)c(=O)n(-c2ccccc2)n1C	9	-9	99*	0	11	-13
Cc1cccc(NCc2nc(-c3ccccc3)no2)c1	-8	-15	91*	0	5	-5
CC(/C=N/n1c(-c2ccccc2)n[nH]c1=S)=C\c1ccco1	36	4	?	0	-2	1
CCOc1ccc(CSC(=N)N)cc1	-3	0	98*	0	5	0
CC1=CC(C)C(C[N+]2(C)CCCCC2)C(C)C1 (stereo unspecified)	9	61*	-6	0	-1	-118
CN(C)c1ccc(/C=C/c2ccc3ccccc3[n+]2C)cc1	-16	-11	98*	29*	-79	-183
COc1cc(C(=O)NC(=S)NNC(=O)c2cnccn2)cc(OC)c1OC	15	6	96*	0	-92	0
Cc1ccc(NC(=O)CN(C)S(=O)(=O)c2cccs2)c(Br)c1	-4	-2	-8	0	4	-16
CCN1CCN(S(=O)(=O)c2ccc(Cl)c(C(=O)NCc3nc4ccccc4[nH]3)c2)CC1	·	·	·	0	·	-19
COc1cccc(NC(=S)N/N=C2/CCCCc3ccccc32)c1	18	20	·	·	-47	45*
COc1ccc(CCNC(=O)C(=O)NCC2CCCN2S(=O)(=O)c2ccc(OC)cc2)cc1 (stereo unspecified)	·	·	-1	0	·	5
Cc1ccc(NC(=O)COc2ccccc2C(N)=O)cc1S(=O)(=O)N1CCCCCC1	·	·	·	0	·	-3
COc1cc(/C=N/NC(=O)CCOc2ccccc2C)cc(Br)c1O	-4	-17	97*	1	-5	15
COc1ccc(S(=O)(=O)NNC(=O)c2cc3ccccc3o2)cc1	-11	-2	33	1	14	1
COc1ccc(NC(=O)CSCc2ccc(C#N)cc2)c(OC)c1	-5	2	98*	0	-4	3
Cn1ncc2c(NCc3ccccc3)ncnc21	-3	4	-1	0	24	-3
O=c1c2ccccc2sc2nc(C3CCCCC3)n(Cc3ccco3)c(=O)c12	33	37	·	·	8	27
O=C(O)CCC(=O)c1ccc2ccc3cccc4ccc1c2c34	17	30	87*	0	28	·
CC(C)CN(C(=O)COC(=O)CNC(=O)c1ccccc1F)C1CCS(=O)(=O)C1 (stereo unspecified)	0	90*	-5	0	14	2
C=CCn1c(SCC(=O)Nc2nc(C)cs2)nnc1C(C)NC(=O)c1ccccc1Cl (stereo unspecified)	-11	-6	94*	0	26	-9
Cc1onc(-c2ccccc2)c1-c1n[nH]c(=S)n1-c1ccc(C(=O)O)cc1	-1	-2	89*	0	12	-17
CCOC(=O)C(CC)c1cc2n(c(=O)c1C#N)CCC21OCCO1 (stereo unspecified)	·	·	·	·	·	-7
SMILES	eIF4H inh	PABP polyA inh	ALR inh	Efflux pump inh	UBC9 SUMO inh	PABP1 MLLE inh
Cc1ccc(/C=C/C(=O)c2ccc(C)cc2)cc1	3	-2	9	0	-10	13
COc1ccc(/C=N/NC(=O)c2cccc(S(=O)(=O)N3CCCC3)c2)cc1O	·	·	97*	0	·	-5
Cc1ccc(C)c(NC(=O)CSc2sc3c(O)cc(=O)[nH]c3c2C#N)c1	9	5	?	0	16	-14
COc1cc(/C=N\NC(=O)c2ccc(-c3ccccc3)cc2)cc(OC)c1OC(C)=O	3	3	-2	0	-7	-4
Cc1c(O)nc(SCC(=O)Nc2cccc(C(F)(F)F)c2)n(-c2ccccc2)c1=O	-11	-1	99*	0	8	12
CCOC(=O)N1CCN(C(=O)CCCn2c(=S)[nH]c3ccc(Br)cc3c2=O)CC1	0	4	·	0	27	-52
